Screens deposited in PubChem by Sanford-Burnham Center for Chemical Genomics.
Rows were chosen to be rich in hits. Some 4% of all compounds tested hit in one or more screens of this group.
KKLEB tox = cytotoxicity in KKLEB CF airway cells, primary screen, cytotoxicity control for CF NF-kB inhibitor project, cell-based, uHTS, fluorescence assay plates; KKLEB CF airway cells viability, ATPlite luminescence, overnight; stronger effect = lower value; cells stimulated with P. aeruginosa culture filtrate; activity change (cytotoxicity), % at 5 µM; 360,000 tested, 0.36% active;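 active = corrected activity change at or below -50% at 5 µM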
TROY signal inh = inhibitors of TROY-driven NF-kB signaling, primary screen, Q293 LMP1-TROYcd cells, NF-kB luciferase, uHTS; Q293 LMP1-TROYcd NF-kB luciferase reporter, 4 h; inhibition, % at 10 µM; 360,000 tested, 0.98% active; AID 1347056, 2019;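 active = compounds whose plate-normalised and pattern-corrected inhibition of the luciferase reporter signal at the single screening dose is 50% or more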
Peg3 prom inh = Peg3 promoter-driven luciferase inhibitors, primary screen, cell-based, HeLa, luciferase luminescence. HeLa PEG-Prom luciferase reporter, overnight. inhibition, % at 20 µM. 360,000 tested, 1.7% active;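 active = inhibition of at least 50% at 20 µM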
TWEAK-Fn14 inh = inhibitors of TWEAK-Fn14 signaling, primary screen, luciferase reporter cells, uHTS | TWEAK-stimulated Fn14 reporter cells, luciferase luminescence, 8 h | inhibition, % at 10 µM | 360,000 tested, 2% active; in the data active = inhibition above about 50%
CF NFkB block = inhibitors of PAF-induced NF-kB signaling, primary screen, cell-based, GFP fluorescence, uHTS. KKLEB NF-kB-GFP reporter, GFP fluorescence overnight. inhibition, % at 5 µM. 360,000 tested, 0.86% active. AID 588850, 2011;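 active = at least 50% inhibition at 5 µM, scaled per plate between neutral and stimulator controls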;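 note: PAF is a Pseudomonas aeruginosa culture filtrate used as stimulus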
HIF-2a inh = HIF-2a reporter inhibitors, primary screen, luminescence, 786-0 RCC cells. inhibition, % at 18.8 µM. AID 624352, 2012. 360,000 tested, 0.72% active. 786-0 RCC cells HIF-2a reporter, luciferase luminescence, overnight;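 active = inhibition of the luminescence signal of 40% or more relative to plate controls, in a single-dose primary screen at 18.75 µM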
Mdm2-MdmX confirm = retested Mdm2-MdmX interaction blockers, confirmation, cell-based, luminescence, single concentration, set 2 | shares compounds with HIF-2a inh | SaOS-2 split-luciferase Mdm2/MdmX complementation | inhibition, % at 8 µM | 740 tested, 99% active | AID 504601, 2011;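 active = mean inhibition of the luminescence signal across two replicates at or above 26 percent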
Target sequence (O15151 whole entry, looked up): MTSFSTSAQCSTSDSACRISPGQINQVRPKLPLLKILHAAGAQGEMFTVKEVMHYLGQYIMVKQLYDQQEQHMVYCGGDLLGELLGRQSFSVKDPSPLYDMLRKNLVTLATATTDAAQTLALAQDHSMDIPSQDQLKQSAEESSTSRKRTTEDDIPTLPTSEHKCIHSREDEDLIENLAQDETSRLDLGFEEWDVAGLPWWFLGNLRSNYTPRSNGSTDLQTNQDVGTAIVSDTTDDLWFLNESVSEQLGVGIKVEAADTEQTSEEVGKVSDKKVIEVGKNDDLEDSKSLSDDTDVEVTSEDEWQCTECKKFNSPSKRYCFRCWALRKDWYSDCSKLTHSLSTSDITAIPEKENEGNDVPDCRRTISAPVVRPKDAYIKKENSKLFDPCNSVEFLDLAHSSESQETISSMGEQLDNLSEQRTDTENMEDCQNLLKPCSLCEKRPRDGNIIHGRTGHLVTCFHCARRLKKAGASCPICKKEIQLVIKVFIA
Target sequence (Q00987 whole entry, looked up): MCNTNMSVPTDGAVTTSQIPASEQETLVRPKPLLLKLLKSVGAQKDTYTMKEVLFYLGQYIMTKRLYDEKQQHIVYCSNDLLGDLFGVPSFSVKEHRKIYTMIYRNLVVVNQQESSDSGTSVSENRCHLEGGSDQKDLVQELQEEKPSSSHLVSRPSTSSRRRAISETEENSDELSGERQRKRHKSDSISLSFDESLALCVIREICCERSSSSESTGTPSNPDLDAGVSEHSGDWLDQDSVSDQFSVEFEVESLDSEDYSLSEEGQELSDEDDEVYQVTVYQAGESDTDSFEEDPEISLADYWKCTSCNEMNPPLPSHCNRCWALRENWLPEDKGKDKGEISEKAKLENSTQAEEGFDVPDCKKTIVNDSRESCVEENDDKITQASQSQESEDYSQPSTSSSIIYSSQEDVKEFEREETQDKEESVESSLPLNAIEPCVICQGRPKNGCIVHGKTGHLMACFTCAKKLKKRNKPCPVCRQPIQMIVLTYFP
HIF-2a inh conf = HIF-2a reporter inhibitor retest, confirmation, luminescence, 786-0 RCC cells; 1,800 tested, 56% active; AID 651580, 2012; inhibition, % at 18.8 µM; shares compounds with HIF-2a inh; HIF-2a luciferase reporter luminescence, overnight;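 active = mean inhibition across four replicates of at least 40 percent at the single tested concentration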
HIF-1a cs = HIF-1a luciferase reporter signal reduction – MiaPaCa-2 cells, single concentration, counter-screen for HIF-2a inhibitor project, confirmation. shares compounds with HIF-2a inh. MiaPaCa-2 HIF-1a luciferase reporter, desferoxamine, overnight. inhibition, % at 18.8 µM. 1,800 tested, 72% active;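 active = mean inhibition of the reporter signal across four replicates at the single tested dose of 50% or more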
Large screens that a line does not name were inactive (follow-up assays come after a bar, where shown).

Cc1ccc2c(c1)Oc1ccc(NC(=O)CCl)cc1C(=O)N2	KKLEB tox -73, Peg3 prom inh 100, CF NFkB block 87, HIF-2a inh 77 | Mdm2-MdmX confirm 103 | HIF-2a inh conf 72 | HIF-1a cs 103
CCc1nc(Nc2ccncc2)c2oc3ccccc3c2n1	HIF-2a inh 47 | HIF-2a inh conf inactive | HIF-1a cs 82
O=C(Nc1ccncc1)c1ccc(Cl)c(S(=O)(=O)N2CCc3ccccc32)c1	TWEAK-Fn14 inh 78, HIF-2a inh 50 | HIF-2a inh conf inactive | HIF-1a cs inactive
NS(=O)(=O)c1ccc(NC(=O)c2ccc(S(=O)(=O)N3CCc4ccccc43)cc2)cc1	none
Cc1ccccc1S(=O)(=O)Cc1ccc(C(=O)N2CCN(c3ccccc3F)CC2)o1	none
COc1ccc2nc(C)cc(N/N=C/c3ccc(F)cc3)c2c1	KKLEB tox -77, Peg3 prom inh 103, HIF-2a inh 87 | Mdm2-MdmX confirm 103
COc1ccc(CN2[C@@H](CC(C)=O)c3ccc(/C=C/C(C)=O)cc3S2(=O)=O)cc1	Peg3 prom inh 106, HIF-2a inh 43 | HIF-2a inh conf inactive | HIF-1a cs inactive
CCN(CC)C(=S)Oc1c(Cl)cccc1Cl	none
O=C(CCCc1ccccc1)Nc1cccc(C(=O)O)c1	HIF-2a inh 55 | HIF-2a inh conf 59 | HIF-1a cs inactive
CCOC(=O)/C(=C\c1ccc(Cl)cc1)c1nc2sc(C)c(C)c2c(=O)[nH]1	KKLEB tox -57, TROY signal inh 53, Peg3 prom inh 108, TWEAK-Fn14 inh 104, CF NFkB block 80, HIF-2a inh 94 | HIF-2a inh conf 98 | HIF-1a cs 107
O=C(NCCC1CCCCN1S(=O)(=O)c1cccs1)C(=O)Nc1cccc(F)c1 (configuration not stated)	none
O=C(NNC(=O)c1ccccc1-c1ccccc1C(=O)O)c1ccccc1	none
COc1ccc(S(=O)(=O)NC(=O)C2(C)CCN2C(=O)C2CCCCC2)cc1OC (configuration not stated)	none
CC(=O)Nc1nc(-c2ccc3c(c2)CC(C)N3C(=O)C2CC2)c(C)s1 (configuration not stated)	none | Mdm2-MdmX confirm 99
CN1CCN(c2ccc(NC(=S)NC(=O)/C=C/c3ccco3)cc2)CC1	none
O=C(/C=C/c1ccc(F)cc1)c1ccccc1Br	Peg3 prom inh 104, TWEAK-Fn14 inh 63, CF NFkB block 57, HIF-2a inh 59 | HIF-2a inh conf 43 | HIF-1a cs 106
CCCC1NC(=O)c2cccnc2-n2c1nc1ccc(OC)cc1c2=O (configuration not stated)	none
Cc1cc(C)n(S(=O)(=O)/C=C/c2ccccc2)n1	none | Mdm2-MdmX confirm 93
Cc1nc(Nc2ccc(F)cc2)nc(Nc2ccc(F)cc2)c1[N+](=O)[O-]	none
N#Cc1ccccc1S(=O)(=O)NC(=O)[C@H]1O[C@@H](n2cnc3c(N)ncnc32)[C@H](O)[C@@H]1O	none
CC(C)c1ccc(/C=C/C(=O)NC(=S)NN2CCOCC2)cc1	HIF-2a inh 41 | HIF-2a inh conf inactive | HIF-1a cs inactive
Cc1nc(NC2=NCN(CCCN3CCOCC3)CN2)nc2c(C)cccc12	none | Mdm2-MdmX confirm 66
COc1ccc(-n2nc3ccc(N)cc3n2)cc1	HIF-2a inh 46 | HIF-2a inh conf 70 | HIF-1a cs inactive
S=C(Nc1ccccc1)Nc1nc2ccccc2n1CCOc1ccccc1	HIF-2a inh 90 | HIF-2a inh conf inactive | HIF-1a cs 97
CC(NC(=O)c1ccc(NC(=O)CC2SC(N3CCCC3)=NC2=O)cc1)c1ccccc1 (configuration not stated)	none
COc1ccc2cc1Oc1ccc(cc1)C[C@H]1c3cc(c(OC)cc3CCN1C)Oc1c(OC)c(OC)cc3c1[C@H](C2)N(C)CC3	Peg3 prom inh 93 | Mdm2-MdmX confirm 102
CN(C)c1ccc(/C=N/NC(=O)c2ccccn2)cc1	none
CCOc1ccc(Nc2nc(N)nc(CCl)n2)cc1	KKLEB tox -68, Peg3 prom inh 77, CF NFkB block 80 | Mdm2-MdmX confirm 103
O=C(NC12CC3CC(CC(C3)C1)C2)c1ccc([N+](=O)[O-])o1	KKLEB tox -78, Peg3 prom inh 84, CF NFkB block 94, HIF-2a inh 65 | HIF-2a inh conf inactive | HIF-1a cs 96
CCc1ccc(NC(=O)CSc2nc(=O)n(CCCN(C)C)c3c2CCC3)cc1	none
CC(C)C(=O)N1CCN(c2ccc(NC(=O)c3ccc4c(c3)OCCO4)cc2)CC1	HIF-2a inh 42 | HIF-2a inh conf inactive | HIF-1a cs inactive
Cc1ccccc1C(=O)N1CCN(c2ccc(NC(=O)c3ccc4c(c3)OCCO4)cc2)CC1	TWEAK-Fn14 inh 73, HIF-2a inh 60 | HIF-2a inh conf inactive | HIF-1a cs 72
CN(C)c1ccc(/C=N/n2c(C3CCCCC3)n[nH]c2=S)cc1	none
CC1(c2nnnn2-c2ccc3c(c2)OCCO3)CCC(=O)N1CCc1ccc(O)cc1 (configuration not stated)	none (no result: KKLEB tox, Peg3 prom inh, CF NFkB block)
COc1ccccc1CNC(=O)CCN=C1NS(=O)(=O)c2ccccc21	none
O=C1C=CC(=O)N1c1ccc2c(c1)C(NC(=O)C(F)(F)F)c1ccccc1-2 (configuration not stated)	Peg3 prom inh 102, HIF-2a inh 46 | HIF-2a inh conf inactive | HIF-1a cs inactive
Cc1nc2cc(-c3ccccc3)nn2c(C)c1CCC(=O)NC(C)c1ccc2c(c1)OCCO2 (configuration not stated)	HIF-2a inh 66 | HIF-2a inh conf 79 | HIF-1a cs inactive
Cc1cccc(Nc2nc(N)nc(CCl)n2)c1C	KKLEB tox -85, Peg3 prom inh 58, CF NFkB block 100 | Mdm2-MdmX confirm 103
